Where “and” joins values, the source holds several entries; their conditions need not be identical. Identical values can stand only once. A structure can be active in one record and inactive in another. Calls of active or inactive are those of the source.
How the values were obtained:
[1] = binders of probe aFSTL3 on microarray, primary screen, stem cell growth factor project, biochemical, small-molecule microarray, fluorescence 635/667 (AID 1064); details: higher = more signal;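 also: measures binding of the biotinylated anti-FSTL3 antibody to printed compounds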
[2] = binders from COS7 lysate, DM2A8 probe, primary screen, torsin A project, cell lysate, small-molecule microarray, fluorescence 635/667 (AID 1065); details: higher = more signal, COS7 lysate expressing mutant human TOR1A
[3] = binders of probe aFGF2 on microarray, primary screen, stem cell growth factor project, biochemical, small-molecule microarray, fluorescence 635/667 (AID 1067); details: higher = more signal;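 also: measures binding of biotinylated aFGF2 protein to printed compounds on slides; z-score merges feature fluorescence and signal-to-noise across triplicate slides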
[4] = binders of probe aFGF10 on microarray, primary screen, stem cell growth factor project, biochemical, small-molecule microarray, fluorescence 635/667 (AID 1071); details: higher = more signal;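 also: score merges 667 nm spot intensity and signal to noise from triplicate slides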
[5] = biological target: Neurogenic locus notch homolog protein 2 (Homo sapiens) (UniProt Q04721); test: Notch2 binders on small-molecule microarrays, primary screen, biochemical, small-molecule microarray, 635 nm fluorescence, stem cell growth factors (AID 1073); details: Notch2 binding, higher = more signal
Neurogenic locus notch homolog protein 2 (Homo sapiens), sequence (Q04721 whole entry, looked up, canonical isoform): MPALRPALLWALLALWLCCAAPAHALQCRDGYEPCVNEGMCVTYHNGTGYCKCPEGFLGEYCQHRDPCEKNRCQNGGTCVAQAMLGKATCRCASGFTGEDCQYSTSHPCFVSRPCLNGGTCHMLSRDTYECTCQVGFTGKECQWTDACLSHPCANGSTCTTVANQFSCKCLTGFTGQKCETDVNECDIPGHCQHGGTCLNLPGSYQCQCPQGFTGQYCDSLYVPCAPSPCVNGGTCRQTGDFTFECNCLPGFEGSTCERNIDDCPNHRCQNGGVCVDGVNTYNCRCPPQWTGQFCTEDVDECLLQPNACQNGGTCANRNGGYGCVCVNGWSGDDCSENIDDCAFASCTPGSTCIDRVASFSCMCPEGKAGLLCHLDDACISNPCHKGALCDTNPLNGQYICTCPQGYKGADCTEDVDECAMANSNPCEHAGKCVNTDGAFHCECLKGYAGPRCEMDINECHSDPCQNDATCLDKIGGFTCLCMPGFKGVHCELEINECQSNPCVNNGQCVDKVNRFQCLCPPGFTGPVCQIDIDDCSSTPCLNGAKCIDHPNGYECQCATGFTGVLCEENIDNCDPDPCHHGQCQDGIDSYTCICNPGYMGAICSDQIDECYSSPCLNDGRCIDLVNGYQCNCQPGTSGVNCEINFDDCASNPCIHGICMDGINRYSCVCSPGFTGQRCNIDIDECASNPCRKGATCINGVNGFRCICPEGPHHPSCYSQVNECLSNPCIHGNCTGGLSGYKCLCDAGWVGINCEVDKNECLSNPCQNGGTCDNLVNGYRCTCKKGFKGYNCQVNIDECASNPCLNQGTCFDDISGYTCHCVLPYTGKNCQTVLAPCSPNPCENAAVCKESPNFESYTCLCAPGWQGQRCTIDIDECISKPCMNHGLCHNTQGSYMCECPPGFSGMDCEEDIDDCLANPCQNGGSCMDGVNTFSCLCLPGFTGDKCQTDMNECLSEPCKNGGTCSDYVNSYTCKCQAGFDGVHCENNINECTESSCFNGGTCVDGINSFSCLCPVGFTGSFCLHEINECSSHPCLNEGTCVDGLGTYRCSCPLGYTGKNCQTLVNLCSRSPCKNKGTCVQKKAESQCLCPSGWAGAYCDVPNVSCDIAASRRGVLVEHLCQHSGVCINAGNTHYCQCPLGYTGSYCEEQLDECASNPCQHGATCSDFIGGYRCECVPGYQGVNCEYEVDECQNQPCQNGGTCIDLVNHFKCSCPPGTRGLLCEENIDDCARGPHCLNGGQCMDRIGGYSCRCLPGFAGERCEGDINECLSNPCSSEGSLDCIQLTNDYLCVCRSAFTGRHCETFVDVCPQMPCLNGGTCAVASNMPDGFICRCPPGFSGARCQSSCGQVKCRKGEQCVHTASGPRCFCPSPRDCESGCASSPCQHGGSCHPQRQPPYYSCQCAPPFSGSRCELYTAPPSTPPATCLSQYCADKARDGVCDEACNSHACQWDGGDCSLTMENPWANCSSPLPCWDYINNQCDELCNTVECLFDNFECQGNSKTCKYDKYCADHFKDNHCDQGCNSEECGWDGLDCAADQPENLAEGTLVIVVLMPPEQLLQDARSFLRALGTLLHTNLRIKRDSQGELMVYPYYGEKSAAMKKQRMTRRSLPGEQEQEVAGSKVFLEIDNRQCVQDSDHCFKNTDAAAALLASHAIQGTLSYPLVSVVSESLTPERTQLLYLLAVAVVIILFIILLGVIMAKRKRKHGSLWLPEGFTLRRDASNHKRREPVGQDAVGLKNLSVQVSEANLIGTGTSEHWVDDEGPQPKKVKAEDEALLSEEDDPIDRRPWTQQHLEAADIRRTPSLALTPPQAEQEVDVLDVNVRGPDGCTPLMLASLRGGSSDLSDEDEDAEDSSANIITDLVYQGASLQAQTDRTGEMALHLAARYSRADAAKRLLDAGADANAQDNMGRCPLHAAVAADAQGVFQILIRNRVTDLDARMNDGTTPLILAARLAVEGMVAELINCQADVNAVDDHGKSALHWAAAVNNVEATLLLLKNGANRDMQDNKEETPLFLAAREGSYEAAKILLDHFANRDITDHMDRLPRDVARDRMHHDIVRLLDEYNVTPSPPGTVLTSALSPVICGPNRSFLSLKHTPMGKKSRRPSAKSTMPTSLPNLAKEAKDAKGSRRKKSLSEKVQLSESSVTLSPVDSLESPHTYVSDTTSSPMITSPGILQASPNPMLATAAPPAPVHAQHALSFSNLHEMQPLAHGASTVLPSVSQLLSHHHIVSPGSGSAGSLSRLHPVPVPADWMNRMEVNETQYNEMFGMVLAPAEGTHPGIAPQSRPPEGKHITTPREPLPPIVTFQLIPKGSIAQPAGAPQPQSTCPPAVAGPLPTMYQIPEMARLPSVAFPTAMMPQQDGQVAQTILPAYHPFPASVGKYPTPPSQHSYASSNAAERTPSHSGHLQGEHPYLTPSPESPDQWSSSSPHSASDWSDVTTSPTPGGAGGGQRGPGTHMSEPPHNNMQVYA

[6] = biological target: Pro-neuregulin-1, membrane-bound isoform (Homo sapiens) (UniProt Q02297); test: NRG1 binders on small-molecule microarrays, primary screen, psychiatric disease protein project, biochemical, small-molecule microarray, fluorescence 635/667 (AID 1075); details: NRG1 binding, 635 nm fluorescence, higher = more signal;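 also: score combines 667 nm spot fluorescence with signal to noise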
Pro-neuregulin-1, membrane-bound isoform (Homo sapiens), sequence (Q02297 whole entry, looked up, the tested form may be a part, canonical isoform): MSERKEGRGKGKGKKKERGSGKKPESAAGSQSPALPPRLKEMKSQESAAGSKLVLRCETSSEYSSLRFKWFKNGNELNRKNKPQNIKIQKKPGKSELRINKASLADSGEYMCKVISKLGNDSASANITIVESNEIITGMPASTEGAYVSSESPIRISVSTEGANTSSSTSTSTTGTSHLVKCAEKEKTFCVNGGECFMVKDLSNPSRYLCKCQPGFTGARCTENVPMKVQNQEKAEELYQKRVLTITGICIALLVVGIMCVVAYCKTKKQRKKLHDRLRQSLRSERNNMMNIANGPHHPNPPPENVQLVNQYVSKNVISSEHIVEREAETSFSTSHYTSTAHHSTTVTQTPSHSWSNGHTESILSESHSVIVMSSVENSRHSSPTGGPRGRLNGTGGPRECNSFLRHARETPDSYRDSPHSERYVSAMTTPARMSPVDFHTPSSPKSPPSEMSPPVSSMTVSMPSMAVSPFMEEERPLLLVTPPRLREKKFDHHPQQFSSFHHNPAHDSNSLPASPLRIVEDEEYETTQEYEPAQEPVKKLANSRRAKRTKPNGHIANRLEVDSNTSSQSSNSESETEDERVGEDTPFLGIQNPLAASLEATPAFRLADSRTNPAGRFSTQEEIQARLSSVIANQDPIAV

[7] = test system: Neuregulin-1 EGF-like domain; test: binders of neuregulin-1 EGF-like domain, primary screen, biochemical, small-molecule microarray, 635 nm fluorescence (AID 1081); details: small-molecule microarray binding, higher = more signal;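 also: binding of the protein to compounds printed on small-molecule microarray slides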
[8] = FRG1 promoter luciferase signal modulators, primary screen, FRG1 inhibition for FSHD, cell-based, C2C12 myotubes, firefly/Renilla luciferase, luminescence (AID 1084); details: higher = more signal, called active from +8 up or from −8 down
[9] = binders of probe aFST on microarray, primary screen, stem cell growth factor project, biochemical, small-molecule microarray, fluorescence 635/667 (AID 1086); details: higher = more signal;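 also: score merges 667 nm fluorescence with signal-to-noise of each printed compound spot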
[10] = binders of probe aHhip on microarray, primary screen, stem cell growth factor project, biochemical, small-molecule microarray, fluorescence 635/667 (AID 1087); details: higher = more signal;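 also: score merges spot fluorescence at 667nm with spot signal to noise ratio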
[11] = test system: PRMT1 (protein arginine N-methyltransferase 1); test: PRMT1 binders on small-molecule microarrays, primary screen, biochemical, small-molecule microarray, 635 nm fluorescence (AID 1088); details: small-molecule microarray binding, higher = more signal;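 also: binding of Prmt1 protein to compounds spotted on small-molecule microarray slides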
[12] = yeast growth modulation, basal conditions, primary screen, YJM789 clinical isolate, OD600, 24 h (AID 1089);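 also: growth of clinical yeast isolate S. cerevisiae YJM 789 seeded 1000 cells per well; test concentration not given here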; details: S. cerevisiae YJM789 growth, higher = more signal, called active from +8 up or from −8 down
[13] = fission yeast growth modulation, primary screen, strain 972, OD600, 24 h, no modulator (AID 1090);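 also: basal condition with compound alone and no growth modifier present; test concentration not given here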; details: S. pombe 972 growth, higher = more signal, called active from +8 up or from −8 down
[14] = S. cerevisiae growth modulation with rapamycin, primary screen, strain BY4716, OD600, 96 h (AID 1091); details: higher = more signal, called active from +8 up or from −8 down; also: test concentration not given here
[15] = biological target: Torsin-1A-interacting protein 2 (Homo sapiens) (UniProt Q8NFQ8); test: LULL1 binders on small-molecule microarray, primary screen, cell lysate, human LULL1 lysate, 635/667 nm fluorescence (AID 1092); details: hLULL1 lysate binding, 635 nm fluorescence, higher = more signal;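 also: probe is lysate of COS7 cells overexpressing human LULL1; score merges per-feature 667 nm fluorescence with signal-to-noise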
Torsin-1A-interacting protein 2 (Homo sapiens), sequence (Q8NFQ8 whole entry, looked up): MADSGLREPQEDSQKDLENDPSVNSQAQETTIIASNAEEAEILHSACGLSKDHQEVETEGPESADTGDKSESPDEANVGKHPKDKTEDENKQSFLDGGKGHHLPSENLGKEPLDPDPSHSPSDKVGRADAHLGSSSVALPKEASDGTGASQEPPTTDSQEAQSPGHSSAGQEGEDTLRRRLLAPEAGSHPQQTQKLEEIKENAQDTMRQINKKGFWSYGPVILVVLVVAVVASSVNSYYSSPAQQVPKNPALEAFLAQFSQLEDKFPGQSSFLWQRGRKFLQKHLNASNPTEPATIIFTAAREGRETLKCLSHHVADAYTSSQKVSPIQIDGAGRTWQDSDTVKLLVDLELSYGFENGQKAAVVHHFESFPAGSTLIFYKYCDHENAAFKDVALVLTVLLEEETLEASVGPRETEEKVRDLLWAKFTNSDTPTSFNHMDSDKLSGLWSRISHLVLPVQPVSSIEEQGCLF

[16] = E. coli growth modulation, two-sided OD650, primary screen, E. coli filamentation project, strain DRC41, 24 h (AID 1093); details: OD650, 24 h, higher = more signal, called active from +8 up or from −8 down;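 also: MC1000 strain lacking acrAB efflux and sulA so SOS filamentation is blocked; test concentration not given here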
[17] = small-molecule microarray binders of probe aLefty2, primary screen, biochemical, biotinylated probe, 635/667 nm fluorescence (AID 1094); details: higher = more signal;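 also: score merges spot fluorescence near 667 nm with spot signal-to-noise ratio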
[18] = test system: Noggin (protein binding on small-molecule microarray); test: Noggin binders on small-molecule microarray, primary screen, biochemical, 635/667 nm fluorescence (AID 1095); details: 635 nm fluorescence, higher = more signal;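 also: score merges 667 nm feature fluorescence with signal to noise over triplicate slides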
[19] = biological target: Neurogenic locus notch homolog protein 3 (Homo sapiens) (UniProt Q9UM47); test: NOTCH3 binders on small-molecule microarray, primary screen, biochemical, 635/667 nm fluorescence (AID 1096); details: NOTCH3 binding, 635 nm fluorescence, higher = more signal
[20] = small-molecule microarray binders of probe aEGFR, primary screen, biochemical, biotinylated probe, 635/667 nm fluorescence (AID 1097); details: higher = more signal;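 also: probe is a biotinylated anti-EGFR antibody binding compounds printed on slides; score combines fluorescence near 667 nm and signal to noise of each spot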

Row | Compound | composite z-score [1] | composite z-score [2] | composite z-score [3] | composite z-score [4] | composite z-score [5] | composite z-score [6] | composite z-score [7] | z-score [8] | composite z-score [9] | composite z-score [10] | composite z-score [11] | z-score [12] | z-score [13] | z-score [14] | composite z-score [15] | z-score [16] | composite z-score [17] | composite z-score [18] | composite z-score [19] | composite z-score [20]
1 | C=CCN(C(=O)C1N(CCOCCO)C(=O)C2C(C(=O)O)C3C=CC21O3)C(C)(C)C (stereo not given) | 0.977 and 0.412 | -0.768 and -0.863 | -0.25 and -0.262 | -1.82 and -1.11 | -2.44 and -1.36 | -0.774 and -0.717 | -0.643 and -0.383 | 0.97 (inactive) and -0.383 (inactive) | -1.09 and -1.91 | -0.175 and 0.0156 | -1.26 and -0.124 | -0.419 (inactive) and -0.683 (inactive) | -0.378 (inactive) and -0.505 (inactive) | -0.357 (inactive) and -0.658 (inactive) | -1.29 and -1.44 | 0.389 (inactive) and 0.267 (inactive) | -0.251 and -0.197 | -2.02 and -1.83 | -1.49 and -0.757 | -0.323 and -0.241
2 | COCn1c2ccccc2c2nnc(C(C)=O)nc21 | -0.401 and -0.253 | 0.416 and -0.0491 | -0.108 and -0.112 | 0.111 and 0.226 | -0.0995 and 0.194 | -0.325 and -0.146 | -0.29 and -0.548 | 0.51 (inactive) and 0.697 (inactive) | 0.252 and -0.0637 | -0.0994 and 0.0515 | -0.217 and 0.724 | -0.405 (inactive) and -0.362 (inactive) | -0.267 (inactive) and -1.08 (inactive) | -0.189 (inactive) and -0.135 (inactive) | -0.0703 and 0.184 | -0.35 (inactive) and -0.768 (inactive) | -0.0702 and -0.0137 | 0.1 and 0.372 | -0.007 and 0.307 | -0.0398 and -0.123
3 | COC(=O)c1c2oc(c1C(=O)OC)C(=O)N[C@@H](Cc1ccccc1)Cn1cc(nn1)C1(CCCCC1)NC(=O)N[C@H](CO)CC2 | 0.345 and -0.428 | -0.946 and -0.603 | -0.0558 and -0.0752 | 0.866 and 0.262 | 0.395 and 0.428 | 1.23 and 0.0012 | 1.31 and 0.747 | -0.818 (inactive) and -1 (inactive) | 0.247 and 0.182 | -0.0346 and -0.13 | 1.43 and 0.951 | 0.168 (inactive) and 0.611 (inactive) | -0.79 (inactive) and -0.186 (inactive) | -0.427 (inactive) and -0.2 (inactive) | 2.52 and 0.978 | 2.09 (inactive) and 1.21 (inactive) | 0.558 and 0.72 | 1.57 and 0.416 | 0.971 and 0.57 | 0.0408 and -0.0697
4 | CC(C)[Si]1(C(C)C)OCc2cc(CCCc3cc4c(c(CCc5ccccc5)n3)[Si](C(C)C)(C(C)C)OC4)nc(CCc3ccccc3)c21 | -0.0088 and -0.516 | 0.0696 and 0.445 | -0.105 and -0.12 | -0.841 and 0.402 | -0.0702 and 0.469 | -0.429 and -0.0826 | -0.688 and 0.277 | -0.712 (inactive) and 0.124 (inactive) | -0.0006 and 0.0171 | 0.141 and 0.065 | 0.393 and 0.722 | 0.873 (inactive) and 0.702 (inactive) | -19.7 (active) and 0.733 (inactive) | -1.25 (inactive) and 0.323 (inactive) | 0.227 and 0.364 | 2.13 (inactive) and -1.16 (inactive) | -0.128 and -0.0479 | -0.0022 and 0.42 | -0.604 and 0.721 | -0.157 and -0.0594
5 | CCCC[C@@H]1CN2[C@H](c3ccc(Br)cc3)[C@@H](C)CC[C@H]2C(=O)O1 | -0.419 and -0.254 | -0.309 and 0.41 | -0.129 and -0.103 | -0.0574 and -0.132 | -0.118 and -0.134 | 0.0412 and -0.139 | -0.246 and -0.605 | -1.09 (inactive) and 0.204 (inactive) | -0.0739 and -0.0224 | 0.0264 and -0.0237 | -0.214 and 0.499 | -0.156 (inactive) and -0.142 (inactive) | -19.4 (active) and -17.4 (active) | -0.269 (inactive) and -0.224 (inactive) | -0.461 and -0.18 | 0.298 (inactive) and 0.24 (inactive) | -0.234 and -0.145 | 0.16 and 0.31 | -0.391 and -0.433 | -0.174 and -0.137
6 | CCOC(=O)NN=C1C[C@@H](O)[C@@H](O)[C@@H]2[C@@H]3C(=O)N(Cc4ccccc4)C(=O)[C@@H]3CC[C@@H]12 | -0.629 | 0.0854 | -0.202 | 0.295 | 0.388 | 0.318 | -0.026 | -0.0833 (inactive) | -0.0089 | -0.0391 | 0.249 | 0.872 (inactive) | 0.117 (inactive) | 0.552 (inactive) | -0.572 | -1.68 (inactive) | -0.217 | 0.406 | 0.639 | -0.282
